Six1-Eya2 blk: inhibitors of human Six1/Eya2 interaction. Q15475+O00167. AlphaScreen GST-Six1/His-Eya2 binding, biochemical; hits give low values. activity change, % (test concentration not listed). 0.56% of 360,000 active. AID 651725; in the data active = activity change below about -65%; inconclusive = mostly about -30% to -63%; also: % is scaled to controls: 0 for no effect and ±100 for the full control effect
Target sequence (O00167 whole entry, looked up): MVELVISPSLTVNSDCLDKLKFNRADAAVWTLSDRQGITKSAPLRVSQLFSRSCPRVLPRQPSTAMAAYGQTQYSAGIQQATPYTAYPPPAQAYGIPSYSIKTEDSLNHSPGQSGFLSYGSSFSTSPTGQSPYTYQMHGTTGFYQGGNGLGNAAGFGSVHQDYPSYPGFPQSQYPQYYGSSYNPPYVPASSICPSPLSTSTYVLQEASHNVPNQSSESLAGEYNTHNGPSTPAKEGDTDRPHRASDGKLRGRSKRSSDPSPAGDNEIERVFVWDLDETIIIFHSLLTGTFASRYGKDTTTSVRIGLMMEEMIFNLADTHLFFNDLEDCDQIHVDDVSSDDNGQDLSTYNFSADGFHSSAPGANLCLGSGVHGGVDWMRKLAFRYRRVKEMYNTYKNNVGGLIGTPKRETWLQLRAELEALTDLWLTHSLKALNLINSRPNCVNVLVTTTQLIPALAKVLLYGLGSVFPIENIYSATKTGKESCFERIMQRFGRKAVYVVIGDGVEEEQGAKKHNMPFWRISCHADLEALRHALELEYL
Target sequence (Q15475 whole entry, looked up): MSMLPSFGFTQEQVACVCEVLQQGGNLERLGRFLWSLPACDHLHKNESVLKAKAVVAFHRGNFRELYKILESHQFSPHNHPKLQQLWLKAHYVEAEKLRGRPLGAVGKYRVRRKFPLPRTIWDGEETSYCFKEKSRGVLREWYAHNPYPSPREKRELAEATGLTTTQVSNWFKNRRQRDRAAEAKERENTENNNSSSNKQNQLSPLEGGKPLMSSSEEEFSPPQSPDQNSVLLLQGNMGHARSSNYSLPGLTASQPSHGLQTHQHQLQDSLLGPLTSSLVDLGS
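Homogeneous AlphaScreen proximity assay pairing GST-Six1 with His-tagged Eya2 (added as 5X mix: 250 nM and 500 nM) in 50 mM Tris pH 8.0, 300 mM NaCl, 1 mM TCEP. Glutathione donor and nickel acceptor beads; 1 h, 37 °C, dark.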
G9a block: blocks human histone lysine methyltransferase G9a. Potency, µM (highest dose often 102 µM), inactives show at the top dose activity, negative = inhibition, most hits filed as inhibitors. G9a H3K9 monomethylation, AlphaScreen, 2 h. 8.8% of 350,000 active. Q96KQ7. AID 504332; also: potency is read from the fitted curve at half-maximal effect; % is scaled to controls: 0 for no effect and ±100 for the full control effect; nearly all actives have a fitted effect of over 75% in size
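Compounds were preincubated with 20 nM G9a for 15 min, after which biotinylated H3K9 peptide (500 nM) and SAM (20 uM) started a 2 h room-temperature reaction. Monomethylated product was quantified by antibody-based AlphaScreen chemiluminescence.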
HP1b binding inh: inhibitors of HP1-beta chromodomain binding to methylated histone tails; AID 540317; P83916; 0.56% of 390,000 active; AlphaScreen HP1-beta / biotin-H3K9me3 peptide binding; Potency, µM (doses to about 114 µM), for inactives: at the highest dose activity change, negative = inhibition, hits mostly inhibitors; also: potency is read from the fitted curve at half-maximal effect; nearly all actives have a fitted effect of over 70% in size
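Compound inhibition of the preformed complex between 50 nM HP1-beta and 50 nM biotinylated H3K9me3 peptide was read by AlphaScreen. Buffer was PBS pH 7.4 with 0.01% Tween-20. Incubations ran 30 min at room temperature, with 10 ug/mL donor/acceptor beads.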
JMJD2A Tudor: inhibitors of human JMJD2A Tudor domain. 4.4% of 390,000 active. AlphaScreen JMJD2A-Tudor / H3K4me3 peptide binding. Potency, µM (series often up to 114 µM), for the others: top-dose activity change, negative = inhibition, most hits filed as inhibitors. O75164; also: potency is read from the fitted curve at half-maximal effect; % is scaled to controls: 0 for no effect and ±100 for the full control effect; nearly all actives have a fitted effect of over 50% in size
BAZ2B block: blocks human BAZ2B. Q9UIF8. AlphaScreen BAZ2B-H3K14Ac peptide displacement. Potency, µM (top dose mostly 114 µM), for inactives: top-dose activity change, negative = inhibition, actives largely listed as inhibitors. 4.4% of 360,000 active; also: potency is read from the fitted curve at half-maximal effect; % is scaled to controls: 0 for no effect and ±100 for the full control effect; nearly all actives have a fitted effect of over 60% in size
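Multi-concentration screen (max 110 uM) measuring displacement of acetylated histone H3 peptide from BAZ2B by AlphaScreen, using 50 nM protein, 50 nM peptide and 10 ug/mL streptavidin donor plus Ni-chelate acceptor beads.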
CtBP-E1A blk: inhibitors of CtBP/E1A interaction. AlphaScreen GST-E1A/His-CtBP binding, 1536-well; hits give low values. activity change, % (concentration not given with the values). 0.49% of 340,000 active; in the data active = activity change below about -65%; inconclusive = mostly about -30% to -63%; also: % is scaled to controls: 0 for no effect and ±100 for the full control effect
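Protein mix (5X: 125 nM each GST-E1A, His-CtBP) was incubated with pinned compound 2 h at 37 deg C in dark, in 50 mM Tris pH 8.0 buffer with 300 mM NaCl. Glutathione donor and nickel acceptor beads followed; AlphaScreen signal read after 1 h.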
An asterisk follows results filed as active; ? = inconclusive; . = no result given; ! = not active in a repeat; [ ] = dose if it differs, or a comment. A selection: hits, their analogues and other compounds. The true share with any hit is near 10%. Unless noted, calls follow the shape of the dose curve; as a rule, active = well fitted inhibition curve with a large enough effect; inconclusive = small, poorly fitted or top-dose-only effect; inactive = no such curve, though single readings can be large or run the other way.

SMILES | Six1-Eya2 blk | G9a block | HP1b binding inh | JMJD2A Tudor | BAZ2B block | CtBP-E1A blk
CCCCC(CC)CN=C(N)NC(N)=NCCCCCCN=C(N)NC(N)=NCC(CC)CCCC (centres undefined) | 2 | -26%[59 µM] | 33% | 79µM* | 3% | -6
O=C(NCc1ccccc1)C(=O)Nc1ccc2nc3n(c(=O)c2c1)CCCCC3 | . | -3%[59 µM] | 11% | -8% | 3% | .
CC(=O)c1ccc(NC(=O)CN2CCCCCC2)cc1 | 2 | -7% | 18% | -10% | -20% | 0
Cc1ccc([C@H]2C[C@H](O)[C@@H](n3cc(C4CC4)nn3)CN2C(=O)C2CCCCC2)cc1 | 1 | . | . | . | . | 6
Fc1cccc(Nc2c3c(nc4ccccc24)CCC3)c1 | -2 | -9%[2.33 µM] | 5% | -15% | -13% | -4
O=C(Cn1c(=O)c2cccn2c2cccnc21)N1CCN(c2ccc(Cl)cc2)CC1 | -18 | ? | -4% | ? | ? | .
Cn1nnnc1SCC1=C(C(=O)O)N2C(=O)C(NC(=O)C(O)c3ccccc3)C2SC1 (centres undefined) | . | -34%[2.33 µM] | . | . | . | .
C=CCOC(=O)c1cc(-c2ccc(/C=C3\C(=O)NC(=O)C(C#N)=C3C)o2)ccc1Cl | ? | 8.9µM* | -97% | 50µM* | 35µM* | -1
CC(C)N1CCC1(C)C(=O)Nc1nccc2cccnc12 (centres undefined) | -8 | . | . | . | . | -11
OCCNc1nc(Nc2ccccc2)nc2ccccc12 | 7 | ? | 18% | -31% | 4% | -5
Cc1ccc(C2CC(=O)NC(SCc3ccccc3)=C2C#N)o1 (centres undefined) | -23 | ? | -11% | ? | 32µM* | -17
Cc1c(C)n(C)c2ccc(C(=O)NCCCN3CCN(c4ccc(F)cc4)CC3)cc12 | -25 | 40µM* | ? | 56µM* | 35µM* | ?
CC(=O)NC(CC(=O)NC1CCCc2ccccc21)c1ccccc1 (centres undefined) | -1 | ? | 30% | -20% | -1% | 8
Cc1ccccc1CN1CCN(C(=O)c2cccc3ccccc23)CC1 | -4 | 20µM* | ? | 25µM* | 56µM* | 4
Cc1ccc(C)c(/C(O)=C2/C(=O)C(=O)N(CCN3CCOCC3)C2c2ccco2)c1 (centres undefined) | -6 | ? | ? | 79µM* | 22µM* | 9
O=C(O)CCCNS(=O)(=O)c1ccc(NCc2ccccc2)c(C(=O)O)c1 | 3 | 22µM* | 40% | -9% | -36% | 17
CC(C)[C@H](NC(=O)[C@@H]1Cc2ccccc2CN1)C(=O)Nc1ccc2c(c1)OCCO2 | 10 | ? | 20% | -14% | -23% | 3
O=C(COC(=O)[C@H](Cc1ccccc1)NC(=O)c1cccs1)Nc1c(Cl)cccc1Cl | -9 | 50µM* | 24% | -17% | -2% | -3
O=C(CSc1nc(NS(=O)(=O)c2ccccc2)cc(=O)[nH]1)Nc1ccc(F)cc1 | ? | -10%[59 µM] | 8% | 56µM* | ? | 9
Cc1cc(C)nc(CCNC(=O)CC2C(=O)NCCN2Cc2ccc(F)cc2Cl)n1 (centres undefined) | -3 | 45µM* | 16% | -7% | -5% | -11
COC(=O)c1ccc(OCCCCN(C)Cc2ccccc2)cc1 | -1 | 10µM* | ? | 32µM* | 56µM* | 15
CCOc1cc(CNCc2cccnc2)ccc1OCC(=O)NC(C)(C)C | -2 | 50µM* | 28% | -21% | ? | .
C=CCNC(=S)N/N=C/c1cn(C)c2ccccc12 | -21 | . | ? | 56µM* | -25% | -8
O=C(CSc1ccccc1C(=O)O)NC1CCCCCC1 | 5 | -37% | -24% | 10µM* | -3% | 10
CN(C)c1ncnc2c1ncn2C1OC(CO)C(O)C1O (centres undefined) | 8 | -2%[59 µM] | 13% | -12% | 12% | -1
SMILES | Six1-Eya2 blk | G9a block | HP1b binding inh | JMJD2A Tudor | BAZ2B block | CtBP-E1A blk
C=CCN1C=CC=C/C1=C1\SC(=S)N(C)C1=O | -5 | ? | ? | -17% | ? | 0
CCn1c(SCC(N)=O)nnc1-c1ccco1 | 6 | 9% | 12% | -7% | 10% | -1
CC1Sc2ccc(C(=O)N3CCCC(C(F)(F)F)C3)cc2NC1=O (centres undefined) | 12 | 9% | 32% | -13% | 6% | 2
Oc1c(C(c2ccccc2)N2CCOCC2)ccc2ccccc12 (centres undefined) | -13 | . | 14µM* | 10µM* | . | -5
CCOC(=O)C1CCCCN1Cc1cccc(F)c1 (centres undefined) | 7 | 3.5µM* | ? | 22µM* | 50µM* | 12
CCOC(=O)c1ccc(NC(=O)C(=O)NCc2ccco2)cc1 | -2 | -2%[59 µM] | 1% | -6% | -3% | -4
COc1ccccc1C1=Nn2c(nnc2-c2ccccc2OC)SC1 | . | . | . | -8% | . | .
O=c1c2ccccc2nc(-c2ccccc2O)n1Cc1ccccc1 | . | . | . | 79µM* | . | .
C#CCOCCOCCOCCNc1nc(N2CCN(C(=O)CCCCCCCCCCNC(=O)[C@@H](CCSC)n3cc(CCO)nn3)CC2)nc(N2CCN(C(=O)CCCCCCCCCCNC(=O)[C@H](CCC(=O)O)n3cc(CCCCCN)nn3)CC2)n1 | -11 | -11%[2.33 µM] | 7% | -36% | -12% | .
COc1ccc(/C=N/NC(=O)c2ccc(=O)n(C)c2)cc1OC | -9 | -31% | 33% | 6% | -23% | -2
Cc1cc(-c2csc(N)n2)c(C)n1-c1ccc(Cl)c(Cl)c1 | 1 | 20µM* | ? | 56µM* | ? | 7
CCN(CC)S(=O)(=O)c1ccc(Oc2ccc(S(=O)(=O)N(CC)CC)cc2)cc1 | 8 | 13%[59 µM] | 24% | -7% | 3% | 6
Cc1ccc(NC(=O)Cn2c(=O)n(-c3ccc(C)cc3)c(=O)c3c2cnn3C)cc1 | . | -6%[59 µM] | 3% | -22% | -3% | .
CCn1c(C)cc(/C=C2\NC(=O)N(CC(=O)Nc3ccc(F)cc3)C2=O)c1C | 0 | . | -5% | ? | ? | -8
O=[N+]([O-])c1nn(-c2ccc3c(c2)OCCO3)n(O)c1=NC1CCCCCC1 | ? | 13µM* | ? | 22µM* | 14µM* | ?
COc1cccc(CN(C)C(=O)C(Cc2ccccc2)NC(=O)c2ccccc2)c1OC (centres undefined) | -3 | 8% | -7% | -17% | 2% | 1
O=C(NCC1COc2ccccc2O1)c1ccccc1 (centres undefined) | -2 | -1% | 47% | -3% | 8% | -6
O=C(O)c1cccc(NC(CNS(=O)(=O)c2ccc(Cl)cc2)c2ccccc2)c1 (centres undefined) | 4 | ? | 6% | -23% | 79µM* | 20
CCCCC(=O)Nc1ccc(NCc2ccc(C)s2)cc1 | -11 | 50µM* | -1% | ? | -35% | .
O=C(CSc1nc2ccccc2[nH]1)N=Nc1c(O)[nH]c2ccccc12 | -14 | 45µM* | 3% | -28% | -30% | -23
N#C/C(=N\Nc1ccc(Cl)cc1)C(=O)c1ccccc1 | -17 | ? | ? | 45µM* | 50µM* | -6
CC(C)C1C(C#N)=C(N)SC(N)=C1C#N | -2 | 14µM* | 41% | 18% | -38% | -6
